Compounds without any hit were thinned out: in the full panel of roughly 83,000, 20% have a hit.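 Assay: single dose, 48 h. Readout: percent growth (0 = no net growth; negative = cell death). Active: <10.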 Activity calls are given as the source filed them.
Tests used:
Assay in all cases: NCI-60 one-dose screen, 48 h (100 = growth as untreated, 0 = no growth, -100 = all killed)
Conditions in all cases: 10 µM unless noted
SK-MEL-2 melanoma = system: SK-MEL-2 melanoma
SN12C renal = system: SN12C renal
UO-31 renal = system: UO-31 renal
TK-10 renal = system: TK-10 renal
ACHN renal = system: ACHN renal
CAKI-1 renal = system: CAKI-1 renal
A498 renal = system: A498 renal
CCRF-CEM leukemia = system: CCRF-CEM leukemia
MOLT-4 leukemia = system: MOLT-4 leukemia

Measured: growth

O=[N+]([O-])c1cc(S(=O)(=O)OCC2CO2)ccc1Cl (stereo unspecified)
inactive: SK-MEL-2 melanoma 88.4% | SN12C renal 103% | UO-31 renal 89.7% | TK-10 renal 114% | ACHN renal 98.5% | CAKI-1 renal 104% | A498 renal 121% | CCRF-CEM leukemia 76.7% | MOLT-4 leukemia 95.3%

O=C(/C=C/c1ccccc1)n1c(-c2ccc(Cl)cc2)nc2ccccc21
active: SK-MEL-2 melanoma -36% | SN12C renal -48.5% | UO-31 renal -39% | ACHN renal -49.9% | CAKI-1 renal -39.4% | A498 renal -14.6% | CCRF-CEM leukemia -23.9%
inactive: TK-10 renal 18.6% | MOLT-4 leukemia 21.9%

Cc1nn(-c2ccc(Cl)cc2)c(=O)n1CCOc1ccccc1Cl
inactive: SK-MEL-2 melanoma 126% | SN12C renal 93.6% | UO-31 renal 94.9% | TK-10 renal 108% | ACHN renal 78.9% | CAKI-1 renal 85.7% | A498 renal 103% | CCRF-CEM leukemia 86.4% | MOLT-4 leukemia 97.2%

c1cc(-c2ccc3c(c2)OCO3)n2nccc2n1
inactive: SK-MEL-2 melanoma 108% | SN12C renal 108% | UO-31 renal 90.9% | TK-10 renal 104% | ACHN renal 98.2% | CAKI-1 renal 94.4% | A498 renal 81.5% | CCRF-CEM leukemia 100% | MOLT-4 leukemia 97.1%

Clc1nc(Cl)c2ncn(C/C=C/Cn3cnc4c(Cl)nc(Cl)nc43)c2n1
active: UO-31 renal 5.99% | CAKI-1 renal -60%
inactive: SK-MEL-2 melanoma 96.5% | SN12C renal 96.5% | TK-10 renal 79.9% | ACHN renal 90% | A498 renal 90.2% | CCRF-CEM leukemia 18.2% | MOLT-4 leukemia 80.8%

CC/C=C\C[C@H]1C/C=C2/C(=O)C(Cl)=C[C@@H]2C/C=C\CCCC(=O)O1
active: SK-MEL-2 melanoma -44.1% | SN12C renal -1.11% | UO-31 renal -93.8% | TK-10 renal -55.3% | ACHN renal -64.6% | CAKI-1 renal 2.64% | A498 renal -68.3% | CCRF-CEM leukemia -19.1% | MOLT-4 leukemia -9.42%

COC(=O)CCCCN=Cc1c(O)c(O)c(C(C)C)c2cc(C)c(-c3c(C)cc4c(C(C)C)c(O)c(O)c(C=NCCCCC(=O)OC)c4c3O)c(O)c12
inactive: SK-MEL-2 melanoma 17.3% | SN12C renal 16.1% | UO-31 renal 14.7% | TK-10 renal 12.6% | ACHN renal 13.4% | CAKI-1 renal 50.8% | A498 renal 12.2% | CCRF-CEM leukemia 18.4% | MOLT-4 leukemia 14.4%

O=C1Nc2cc(Cl)ccc2Oc2cc(Oc3ccccc3)ccc21
inactive: SK-MEL-2 melanoma 48% | SN12C renal 68% | UO-31 renal 53.4% | TK-10 renal 78% | ACHN renal 83.7% | CAKI-1 renal 51% | A498 renal 67.1% | CCRF-CEM leukemia 54.6% | MOLT-4 leukemia 45.9%

Nc1c(C(=O)Nc2c(Cl)cccc2Cl)sc2nc3c(cc12)CCCCC3
inactive: SK-MEL-2 melanoma 62.8% | SN12C renal 61.7% | UO-31 renal 63.9% | TK-10 renal 69% | ACHN renal 58.5% | CAKI-1 renal 69.4% | A498 renal 30% | CCRF-CEM leukemia 43.7% | MOLT-4 leukemia 54.4%

Clc1nc(-c2cccnc2)nc2sc3c(c12)CCCCCC3
inactive: SK-MEL-2 melanoma 105% | SN12C renal 99.6% | UO-31 renal 101% | TK-10 renal 103% | ACHN renal 105% | CAKI-1 renal 93.8% | A498 renal 94.1% | CCRF-CEM leukemia 83.4% | MOLT-4 leukemia 90%

CCO/C=N/NC(=O)c1ccncc1
inactive: SK-MEL-2 melanoma 102% | SN12C renal 111% | UO-31 renal 98.9% | TK-10 renal 103% | ACHN renal 108% | CAKI-1 renal 100% | A498 renal 104% | CCRF-CEM leukemia 106% | MOLT-4 leukemia 107%

COc1ccc(C2CC(c3cccs3)=NN2c2ccc(S(=O)(=O)NC(=O)NCc3cccc(OC)c3)cc2)cc1 (stereo unspecified)
inactive: SK-MEL-2 melanoma 57.6% | SN12C renal 112% | UO-31 renal 87.2% | TK-10 renal 96% | ACHN renal 93.2% | CAKI-1 renal 94.7% | A498 renal 102% | CCRF-CEM leukemia 88.1% | MOLT-4 leukemia 94.7%

COC(=O)CCCCCN=Cc1c(O)c(O)c(C(C)C)c2cc(C)c(-c3c(C)cc4c(C(C)C)c(O)c(O)c(C=NCCCCCC(=O)OC)c4c3O)c(O)c12
active: TK-10 renal 3.95%
inactive: SK-MEL-2 melanoma 10.4% | SN12C renal 19.8% | UO-31 renal 19.5% | ACHN renal 15.5% | CAKI-1 renal 55.6% | A498 renal 35.1% | CCRF-CEM leukemia 18.1% | MOLT-4 leukemia 13.6%

COc1ccc([N+](=O)[O-])c(/C=C/C(=O)c2ccccn2)c1
inactive: SK-MEL-2 melanoma 114% | SN12C renal 81.2% | UO-31 renal 73.3% | TK-10 renal 126% | ACHN renal 68.9% | CAKI-1 renal 71.7% | A498 renal 83.3% | CCRF-CEM leukemia 49.6% | MOLT-4 leukemia 13.3%

COc1cc2nc(N3CCC[C@@H](NC4=CC(=O)c5ccccc5C4=O)C3)nc(N)c2cc1OC
inactive: SK-MEL-2 melanoma 109% | SN12C renal 95.9% | UO-31 renal 46% | ACHN renal 72% | CAKI-1 renal 64.9% | A498 renal 107%
active: TK-10 renal -49.3% | CCRF-CEM leukemia -20.9% | MOLT-4 leukemia -37.1%

COc1cc(C(=O)OCCCCCCCCCCC[P+](c2ccccc2)(c2ccccc2)c2ccccc2)ccc1O
active: SK-MEL-2 melanoma -32.1% | SN12C renal -70.1% | UO-31 renal -8.76% | TK-10 renal 8.26% | ACHN renal -1.87% | CAKI-1 renal -73.2% | A498 renal -0.743% | CCRF-CEM leukemia -32.3% | MOLT-4 leukemia -50.9%

CN(C)c1ccc(-c2ccc(-c3ccc(C(=N)N)cn3)o2)cc1
active: SK-MEL-2 melanoma -85.4% | SN12C renal -85.2% | UO-31 renal -69.4% | TK-10 renal -64.7% | ACHN renal -83.5% | CAKI-1 renal -72.5% | A498 renal -9.83% | CCRF-CEM leukemia -2.2% | MOLT-4 leukemia -52.1%

Cc1ccc(Cn2c(-c3cccs3)nc3ccccc32)cc1
inactive: SK-MEL-2 melanoma 101% | SN12C renal 98.6% | UO-31 renal 59.5% | TK-10 renal 89.8% | ACHN renal 86.4% | CAKI-1 renal 86.3% | A498 renal 80.2% | CCRF-CEM leukemia 90.3% | MOLT-4 leukemia 93.2%

O=c1c2cccc3c(Nc4ccc(F)cc4)ccc(c32)c2nc3ccccc3n12
inactive: SK-MEL-2 melanoma 103% | SN12C renal 87.8% | UO-31 renal 49.2% | TK-10 renal 75.3% | ACHN renal 87.9% | CAKI-1 renal 79.9% | A498 renal 66.2% | CCRF-CEM leukemia 94.1% | MOLT-4 leukemia 89.9%

Cc1cc(Nc2nc(C(=O)Nc3ccccc3)nc3ccccc23)n[nH]1
inactive: SK-MEL-2 melanoma 45.3% | SN12C renal 63% | UO-31 renal 37.3% | TK-10 renal 58.8% | ACHN renal 39.9% | CAKI-1 renal 24% | CCRF-CEM leukemia 38.1% | MOLT-4 leukemia 55.4%
active: A498 renal -1.3%

CC[C@H](C)[C@@H]1NC(=O)[C@H]([C@@H](C)O)NC(=O)C(Cc2ccccc2)NC(=O)[C@@H]2CCCN2C(=O)C(C(C)C)NC(=O)C(Cc2ccccc2)NC(=O)CNC(=O)[C@@H]2CCCN2C1=O (stereo partly specified)
inactive: SK-MEL-2 melanoma 88.9% | SN12C renal 72.5% | UO-31 renal 36.8% | TK-10 renal 116% | ACHN renal 58.7% | CAKI-1 renal 37.6% | A498 renal 26.1% | CCRF-CEM leukemia 20%
active: MOLT-4 leukemia 7.99%

COc1cc(C2C=C(C)N=C3SC=CN32)cc(OC)c1OC (stereo unspecified)
inactive: SK-MEL-2 melanoma 115% | SN12C renal 105% | UO-31 renal 90% | TK-10 renal 107% | ACHN renal 115% | CAKI-1 renal 96.9% | A498 renal 106% | CCRF-CEM leukemia 105% | MOLT-4 leukemia 102%

O=S(=O)(c1ccccc1)n1ccc(-c2ccc3c(c2)CCO3)n1
inactive: SK-MEL-2 melanoma 86.5% | SN12C renal 67.9% | UO-31 renal 51% | TK-10 renal 76.2% | ACHN renal 78.4% | CAKI-1 renal 75.3% | A498 renal 71.2% | CCRF-CEM leukemia 76.7% | MOLT-4 leukemia 85.6%

COc1cc2c(cc1OC)C1(C)N(CC2)C(=O)OC1(C)C (stereo unspecified)
active: MOLT-4 leukemia -75.3%
inactive: SK-MEL-2 melanoma 120% | SN12C renal 101% | UO-31 renal 91.3% | TK-10 renal 102% | ACHN renal 107% | CAKI-1 renal 102% | A498 renal 78.8% | CCRF-CEM leukemia 106%

O=C(O)c1cn(C2CC2)c2cc(N3CCN(S(=O)(=O)c4ccc(Cl)c(Cl)c4)CC3)c(F)cc2c1=O
active: SK-MEL-2 melanoma -9.56% | ACHN renal 4.95% | CAKI-1 renal 3.06% | MOLT-4 leukemia 3.44%
inactive: SN12C renal 10.4% | UO-31 renal 10% | TK-10 renal 33.2% | A498 renal 13.8% | CCRF-CEM leukemia 16.9%

COc1cc(OC)cc(-c2n[nH]nc2-c2ccc3c(c2)OCO3)c1
inactive: SK-MEL-2 melanoma 14.4% | SN12C renal 49.1% | UO-31 renal 44.9% | TK-10 renal 59.5% | ACHN renal 42.7% | CAKI-1 renal 36.5% | CCRF-CEM leukemia 10.4% | MOLT-4 leukemia 31.3%
active: A498 renal -1.56%

COc1ccc(N=C2NN=C(c3ccc(F)cc3)CS2)cc1OC
inactive: SK-MEL-2 melanoma 66.4% | SN12C renal 98.1% | UO-31 renal 44.2% | TK-10 renal 89.8% | ACHN renal 93.7% | CAKI-1 renal 84.9% | A498 renal 86.1% | CCRF-CEM leukemia 81.8% | MOLT-4 leukemia 73.4%

NC(=O)c1cccc(N2Cc3ccccc3OC3=C2C(=O)c2c(O)ccc(O)c2C3=O)c1
inactive: A498 renal 62.1%
active: SK-MEL-2 melanoma -38.7% | SN12C renal -53.5% | UO-31 renal -86.7% | TK-10 renal -99.7% | ACHN renal -93.7% | CAKI-1 renal -99.4% | CCRF-CEM leukemia -8.27% | MOLT-4 leukemia -36.2%

Clc1ccc(-c2nc(-c3ccco3)cn3ccnc23)cc1
inactive: SK-MEL-2 melanoma 100% | SN12C renal 65.7% | TK-10 renal 11.9% | CAKI-1 renal 50.2% | A498 renal 36.8% | CCRF-CEM leukemia 78.4% | MOLT-4 leukemia 80%
active: UO-31 renal 7.06% | ACHN renal 8.59%
